From article PMC12864922, “TDP-43 directly inhibits mRNA accumulation in neurites through modulation of mRNA stability” come the findings set out here.

B1: ENSMUSG00000034801.232|Sos2|152:160 (ssRNA)
RNA: GGGAGUUCUACAGUCCGACGAUCGCUUCGAUAUCCGCAUGCUAUAACUGUCUUUAAUCUCGUGUUAACUGAAAUUUUUGAAAAGUUUUUCCAGAUUAGUAAUAUUUAAACAGAAAAUACUUUAAAAAGCUUUAUUAAAUUUUUUAAUCAGGAUAAAGCUUUGCCAUUUGGAUACUAUCAUUCAAAGUGAUCAAGCAUACAUACUUAUGCUGAUAGUGCAGUAGCAGCCAUUGUAAAGUAGCCAAAAGCCACGUUGUUUAUCUACUGGUCUGUGGCCUUUUACUGUGCUUUGUAUCAGAGUUCUCUCUUGCGGUCGCACUAGUGUGGAAUUCUCGGGUGUCAAGG
B2: ENSMUSG00000031028.95|Tub (ssRNA)
RNA: GGGAGUUCUACAGUCCGACGAUCGCUUCGAUAUCCGCAUGCUAGGUGGUCAGCAGAAAGCACUCCCACUUCAAAAGGGCCCAUUAGGCCCAAAGGGGGUUAGGAGUGGUAGGGAUAGGUGCGUGGCAGGUCCCUGCUAGGAUUGCAGGGGCCUGGCCAUGUGUAUUAGCUGGAGGCUUAGAAUGCUAGCUCAUUUGUUGCUACAGAUUUGCCCAGUGCUUGCACACGUAAGAACCCAGCUCUCAAGGCCAAAUAUCUGAGUGGAUGGGGAUGAUAGGAGUCAUCCAGUAGACUCCCUACAUCACUCUUGCGGUCGCACUAGUGUGGAAUUCUCGGGUGUCAAGG
B3: ENSMUSG00000029028.207|Lrrc47 (ssRNA)
RNA: GGGAGUUCUACAGUCCGACGAUCGCUUCGAUAUCCGCAUGCUAGUCCUAAGGACCCAGCAGCUGCACAGAGGACUUGGUGGCCCCGUGCCUUGCCAUCUGGCUGAGAAGAGAACCAGACCCUCAGCCUUCCCCCUCGACACCUUCUCGUUGGUGACCUCUGACCUUAAAGGACCAUUUCUACCUUCUGUAAAAGAACACCUGUUUGGGGUUGCGUGCGGCUUUCAUCCUAAGGCCGUGCGAGAGCCGUUAGCUGUCAGAACUAGUGAAGCUCCAGGCUCCUCGUGGCAGACCCUGGACAACGCCUCUUGCGGUCGCACUAGUGUGGAAUUCUCGGGUGUCAAGG
B4: ENSMUSG00000022095.265|Fam160b2 (ssRNA)
RNA: GGGAGUUCUACAGUCCGACGAUCGCUUCGAUAUCCGCAUGCUAUGUGUGUGUGUGUGUGAGAGAGAGAGAGAGAGAGCGAGCUAUGAAUGAAUGUGAGUGUGUGUGUGUGUGUGUGUGAGAGAGAGAGAGAGAGAGAGAGAGCUGUGAGUACACAUGGGUGCUGGUGUGGGACAGGAGCAGAUCUUGGUGGAGUGGGUCUACACUUGAGAUUUGUACUCGUUUGAGAGGCUGGGCAAUACUCAAUGCACUUUGGCAUUUGCAUGGUGUCUUCACAACAGCACAGCAAUAAACAUUGUGAUUGUCUCUUGCGGUCGCACUAGUGUGGAAUUCUCGGGUGUCAAGG
B5: ENSMUSG00000022095.259|Fam160b2 (ssRNA)
RNA: GGGAGUUCUACAGUCCGACGAUCGCUUCGAUAUCCGCAUGCUAGAGAGAGCGAGCUAUGAAUGAAUGUGAGUGUGUGUGUGUGUGUGUGUGUGUGAGAGAGAGAGAGAGAGAGCGAGCUAUGAAUGAAUGUGAGUGUGUGUGUGUGUGUGUGUGAGAGAGAGAGAGAGAGAGAGAGAGCUGUGAGUACACAUGGGUGCUGGUGUGGGACAGGAGCAGAUCUUGGUGGAGUGGGUCUACACUUGAGAUUUGUACUCGUUUGAGAGGCUGGGCAAUACUCAAUGCACUUUGGCAUUUGCAUGGUGCUCUUGCGGUCGCACUAGUGUGGAAUUCUCGGGUGUCAAGG
B6: ENSMUSG00000022095.262|Fam160b2 (ssRNA)
RNA: GGGAGUUCUACAGUCCGACGAUCGCUUCGAUAUCCGCAUGCUAUGAAUGUGAGUGUGUGUGUGUGUGUGUGUGUGUGAGAGAGAGAGAGAGAGAGCGAGCUAUGAAUGAAUGUGAGUGUGUGUGUGUGUGUGUGUGAGAGAGAGAGAGAGAGAGAGAGAGCUGUGAGUACACAUGGGUGCUGGUGUGGGACAGGAGCAGAUCUUGGUGGAGUGGGUCUACACUUGAGAUUUGUACUCGUUUGAGAGGCUGGGCAAUACUCAAUGCACUUUGGCAUUUGCAUGGUGUCUUCACAACAGCACAGCCUCUUGCGGUCGCACUAGUGUGGAAUUCUCGGGUGUCAAGG
B7: ENSMUSG00000022095.266|Fam160b2 (ssRNA)
RNA: GGGAGUUCUACAGUCCGACGAUCGCUUCGAUAUCCGCAUGCUAUGUGUGUGUGAGAGAGAGAGAGAGAGAGCGAGCUAUGAAUGAAUGUGAGUGUGUGUGUGUGUGUGUGUGAGAGAGAGAGAGAGAGAGAGAGAGCUGUGAGUACACAUGGGUGCUGGUGUGGGACAGGAGCAGAUCUUGGUGGAGUGGGUCUACACUUGAGAUUUGUACUCGUUUGAGAGGCUGGGCAAUACUCAAUGCACUUUGGCAUUUGCAUGGUGUCUUCACAACAGCACAGCAAUAAACAUUGUGAUUGUGUGGACCUCUUGCGGUCGCACUAGUGUGGAAUUCUCGGGUGUCAAGG

Over roughly 9,900 sequences, “r (bound/input frequency ratio)” has its median near 0.7; the highest 2% begin near 6.5. The entries come from a sample that favours the highest values as a whole.

Sequence of TDP-43 (Q13148 whole entry): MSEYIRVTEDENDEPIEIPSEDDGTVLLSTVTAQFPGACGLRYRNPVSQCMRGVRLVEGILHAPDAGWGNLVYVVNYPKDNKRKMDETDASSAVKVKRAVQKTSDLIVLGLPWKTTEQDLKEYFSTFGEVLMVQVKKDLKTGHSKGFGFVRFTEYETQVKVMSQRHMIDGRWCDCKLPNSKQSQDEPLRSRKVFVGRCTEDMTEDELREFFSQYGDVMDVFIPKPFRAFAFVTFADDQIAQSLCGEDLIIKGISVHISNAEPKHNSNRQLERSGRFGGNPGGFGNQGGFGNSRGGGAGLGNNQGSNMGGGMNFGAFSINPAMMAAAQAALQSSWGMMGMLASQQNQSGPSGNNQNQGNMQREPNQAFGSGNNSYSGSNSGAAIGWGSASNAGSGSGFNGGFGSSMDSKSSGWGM

The assay has as its target TDP-43 (Homo sapiens, UniProt Q13148 1-414). Description: RNA Bind-n-Seq with designed 260-mer pool; 25 mM Tris-HCl, 150 mM KCl, 3 mM MgCl2, BSA (printed 500 mg/mL), 20 units/mL SUPERase IN; pH not stated; 500 nM RNA pool, 1 h, 4 C; TDP-43 5, 50, 500 nM; high values mean tight binding. The settings on record: protein: recombinant; tags: SBP (GST cleaved off with PreScission; pGEX-GST-SBP). The method in brief: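 For each oligo, R gives binding as its mapped-read-normalized abundance after pulldown divided by its abundance in input. Bead-captured SBP-tagged TDP-43 (5, 50 or 500 nM) was incubated with 500 nM of an in vitro-transcribed 260-nt 3′ UTR oligo pool for 1 h at 4 °C in 25 mM Tris-HCl, 150 mM KCl, 3 mM MgCl2, BSA and SUPERase IN on streptavidin beads. Washed, biotin-eluted RNA was reverse transcribed, PCR-amplified and sequenced.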
On to B1, for which the binding signal is 0.0144 R (bound/input frequency ratio).

As to B2, the binding signal was 1.54 R (bound/input frequency ratio).

Consider B3, for which the binding signal was 0.453 R (bound/input frequency ratio).

Turning to B4, the binding signal was 4.76 R (bound/input frequency ratio).

Take B5: the binding signal is 5.88 R (bound/input frequency ratio).

Take B6: the binding signal was 9.41 R (bound/input frequency ratio).

With B7, the binding signal was 7.33 R (bound/input frequency ratio).
